Assay results as given in PubChem BioAssay (NCATS).
Results filed as inconclusive are left out. Calls of active or inactive are those of the source. Calls come from the whole dose curve; as a rule, active = well fitted curve in the direction sought with a large enough effect; inconclusive = small, poorly fitted or top-dose-only effect, or another doubt; inactive = no such curve, though single readings can be large; an effect the other way counts as inactive or inconclusive.

Key:
TAB165 = experiment: qHTS profiling for inhibitors of Plasmodium falciparum proliferation (AID 504749);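 note: 0% = DMSO vehicle and full inhibition = artemisinin control; nearly all actives have a fitted effect of over 60% in size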; conditions: P. falciparum in erythrocytes, SYBR Green DNA, 72 h; series mostly up to 28.7 µM
In short: (§1)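 P. falciparum-infected erythrocytes (0.3% parasitemia, 2.5% hematocrit final) were exposed to compounds for 72 h at 37 C in 5% CO2, then lysed with SYBR Green buffer overnight at room temperature; parasite DNA fluorescence was normalized to artemisinin and DMSO controls.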

W2 = experiment: as above; conditions: P. falciparum in erythrocytes, SYBR Green DNA, 72 h; series mostly up to 28.7 µM
In short: as §1

CRL-7250 = normal cell line; experiment: Cytotoxic Profiling of Annotated Libraries Using Quantitative High-Throughput Screening (AID 1296008); conditions: Five cell lines viability, CellTiter-Glo ATP luminescence, 48-72 h; max response: stronger effect = lower value; note: nearly all actives have a fitted effect of over 60% in size; for max response: % is set by controls: 0 for no effect and ±100 for the full control effect
In short: (§2)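 Compounds were pin-transferred onto cells and incubated 48 or 72 hr at 37 degree Celsius, 95% humidity. CellTiter-Glo was added, plates sat 10 min at room temperature, then ATP-coupled luminescence was imaged as the viability read-out.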

HEK293 = experiment: as above; conditions: Five cell lines viability, CellTiter-Glo ATP luminescence, 48-72 h; max response: stronger effect = lower value
In short: as §2

HaCat [1] = experiment: as above; conditions: Five cell lines viability, CellTiter-Glo ATP luminescence, 48-72 h; max response: stronger effect = lower value
In short: as §2

NIH3T3 [2] = experiment: as above; conditions: Five cell lines viability, CellTiter-Glo ATP luminescence, 48-72 h; max response: stronger effect = lower value
In short: as §2

HACAT [3] = experiment: qHTS assay to identify novel small-molecules to repurpose for Merkel cell carcinoma treatment (AID 1296009); conditions: MCC and control cell lines, CellTiter-Glo viability, 72 h; at 44.8 µM (top of the series) unless noted; note: nearly all actives have a fitted effect of over 60% in size; for activity change, negative = cytotoxicity: % is set by controls: 0 for no effect and ±100 for the full control effect
In short: (§3)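 Cells exposed to NPC (8-point) and MIPE (11-point) compound dilutions for 72 hr at 37 degree celsius; viability read by CellTiter-Glo luminescence, normalized to no-cell and DMSO in-plate controls.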

HEK293T = experiment: as above; conditions: MCC and control cell lines, CellTiter-Glo viability, 72 h; at 44.8 µM (top of the series) unless noted
In short: as §3

MCC-13 = experiment: as above; conditions: MCC and control cell lines, CellTiter-Glo viability, 72 h; series mostly up to 46 µM
In short: as §3

MCC-26 = experiment: as above; conditions: MCC and control cell lines, CellTiter-Glo viability, 72 h; series mostly up to 46 µM
In short: as §3

MKL-1 = experiment: as above; conditions: MCC and control cell lines, CellTiter-Glo viability, 72 h; series mostly up to 46 µM
In short: as §3

MKL-2 = experiment: as above; conditions: MCC and control cell lines, CellTiter-Glo viability, 72 h; series mostly up to 46 µM
In short: as §3

UISO = experiment: as above; conditions: MCC and control cell lines, CellTiter-Glo viability, 72 h; series mostly up to 46 µM
In short: as §3

WaGa = experiment: as above; conditions: MCC and control cell lines, CellTiter-Glo viability, 72 h; series mostly up to 46 µM
In short: as §3

C33A = experiment: Primary qHTS to identify gynecologic anti-cancer compounds using libraries of approved drugs and bioactive compounds (AID 1345084); conditions: Gynecologic cancer cell panel viability, ATPlite luminescence, 48 h; series mostly up to 57.5 µM; note: % is set by controls: 0 for no effect and ±100 for the full control effect; nearly all actives have a fitted effect of over 55% in size
In short: (§4)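 Luminescence from the ATPlite ATP-monitoring reagent indicates viable cell number; lower signal means cytotoxicity. Cells received compound 16 h after seeding and were exposed for 48 h across five concentrations.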

CAOV3 = experiment: as above; conditions: Gynecologic cancer cell panel viability, ATPlite luminescence, 48 h; series mostly up to 57.5 µM
In short: as §4

CASKI = experiment: as above; conditions: Gynecologic cancer cell panel viability, ATPlite luminescence, 48 h; series mostly up to 57.5 µM
In short: as §4

Es-2 = experiment: as above; conditions: Gynecologic cancer cell panel viability, ATPlite luminescence, 48 h; series mostly up to 57.5 µM
In short: as §4

KB-3-1 = experiment: Cytotoxic Profiling of Annotated Libraries Using Quantitative High-Throughput Screening (AID 1296008); conditions: Five cell lines viability, CellTiter-Glo ATP luminescence, 48-72 h; max response: stronger effect = lower value; note: nearly all actives have a fitted effect of over 60% in size; for max response: % is set by controls: 0 for no effect and ±100 for the full control effect
In short: as §2

NIH3T3 [4] = experiment: qHTS assay to identify novel small-molecules to repurpose for Merkel cell carcinoma treatment (AID 1296009); conditions: MCC and control cell lines, CellTiter-Glo viability, 72 h; at 44.8 µM (top of the series) unless noted; note: nearly all actives have a fitted effect of over 60% in size; for activity change, negative = cytotoxicity: % is set by controls: 0 for no effect and ±100 for the full control effect
In short: as §3

CC1(C)[C@@H]2CC[C@@]1(C)C(=O)C2
inactive: Potency (TAB165) | Potency (W2) | outcome (CRL-7250) | outcome (HEK293) | outcome (HaCat [1]) | max response (NIH3T3 [2]) -6.56% | outcome (HACAT [3]) | outcome (HEK293T) | Potency (MCC-13) | Potency (MCC-26) | Potency (MKL-1) | Potency (MKL-2) | Potency (UISO) | Potency (WaGa) | Potency (C33A) | Potency (CAOV3) | Potency (CASKI) | Potency (Es-2)

O=C1c2c(O)cccc2Cc2cccc(O)c21
inactive: Potency (TAB165) | Potency (W2) | max response (CRL-7250) 0.516% | outcome (HEK293) | outcome (HaCat [1]) | max response (NIH3T3 [2]) 4.73% | outcome (HACAT [3]) | outcome (HEK293T) | Potency (MCC-13) | Potency (MCC-26) | Potency (MKL-1) | Potency (MKL-2) | Potency (UISO) | Potency (WaGa) | Potency (C33A) | Potency (CAOV3) | Potency (CASKI) | Potency (Es-2)

Nc1ncnc2c1ncn2[C@@H]1O[C@H](CO)[C@@H](O)[C@H]1O
inactive: Potency (TAB165) | Potency (W2) | outcome (CRL-7250) | max response (HEK293) 1.55% | outcome (HaCat [1]) | max response (KB-3-1) 15.4% | outcome (HACAT [3]) | Potency (MCC-13) | Potency (MCC-26) | Potency (MKL-1) | Potency (UISO) | Potency (C33A) | Potency (CAOV3) | Potency (CASKI) | Potency (Es-2)

CC1=C(CC(=O)O)c2cc(F)ccc2/C1=C\c1ccc(S(C)(=O)=O)cc1
inactive: max response (CRL-7250) -16.5% | max response (HEK293) -17.6% | max response (HaCat [1]) -12.4% | max response (NIH3T3 [2]) -5.99% | Potency (MCC-13) | Potency (MKL-1) | Potency (C33A) | Potency (CAOV3) | Potency (CASKI) | Potency (Es-2)

C[C@@H]1CC[C@@]2(OC1)O[C@H]1C[C@H]3[C@@H]4CC[C@H]5C[C@@H](O)CC[C@]5(C)[C@H]4CC(=O)[C@]3(C)[C@H]1[C@@H]2C
inactive: outcome (CRL-7250) | outcome (HEK293) | outcome (HaCat [1]) | outcome (NIH3T3 [2]) | outcome (HACAT [3]) inactive [at 4.96 µM] | outcome (HEK293T) inactive [at 4.96 µM] | activity change, negative = cytotoxicity (MCC-13) -5.49% [at 4.84 µM] | activity change, negative = cytotoxicity (MCC-26) 5.06% [at 4.84 µM] | activity change, negative = cytotoxicity (MKL-1) 7.37% [at 4.84 µM] | activity change, negative = cytotoxicity (MKL-2) 2.92% [at 4.84 µM] | outcome (NIH3T3 [4]) inactive [at 4.96 µM] | activity change, negative = cytotoxicity (WaGa) 17.9% [at 4.84 µM] | activity change, negative = cytotoxicity (C33A) -0.977% [at 6.55 µM] | activity change, negative = cytotoxicity (CAOV3) -7.17% [at 6.55 µM] | activity change, negative = cytotoxicity (CASKI) 7.56% [at 6.55 µM] | activity change, negative = cytotoxicity (Es-2) -0.456% [at 6.55 µM]

NC(N)=NCCC[C@H](N)C(=O)O
inactive: outcome (CRL-7250) | max response (HEK293) -4.96% | outcome (HaCat [1]) | outcome (NIH3T3 [2]) | outcome (HACAT [3]) inactive [at 4.96 µM] | activity change, negative = cytotoxicity (MCC-13) 10.7% [at 4.84 µM] | activity change, negative = cytotoxicity (MCC-26) 1.83% [at 4.84 µM] | activity change, negative = cytotoxicity (MKL-1) 12.8% [at 4.84 µM] | activity change, negative = cytotoxicity (MKL-2) 13.9% [at 4.84 µM] | outcome (NIH3T3 [4]) inactive [at 4.96 µM] | activity change, negative = cytotoxicity (UISO) 9.23% [at 4.84 µM] | activity change, negative = cytotoxicity (WaGa) 4.2% [at 4.84 µM] | activity change, negative = cytotoxicity (C33A) -3.38% [at 6.55 µM] | activity change, negative = cytotoxicity (CAOV3) 24.7% [at 6.55 µM] | activity change, negative = cytotoxicity (CASKI) 1.66% [at 6.55 µM] | activity change, negative = cytotoxicity (Es-2) 2.88% [at 6.55 µM]
